Screening data deposited in PubChem BioAssay by several laboratories.
ADAM17 inh: ADAM17 inhibitors, primary screen, biochemical, QFRET | Disintegrin and metalloproteinase domain-containing protein 17 (Homo sapiens), P78536 | recombinant ADAM17, EDANS/DABCYL FRET peptide cleavage | inhibition, % at 6.95 µM | 370,000 tested, 0.83% active | AID 720648, 2013;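 active = inhibition above the mean of compounds lying between control limits plus 3 SD, set per campaign, cut at about 8.5% in these data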
ADAM10 inh: human ADAM10 inhibitors, primary screen, biochemical, QFRET, HTS; Disintegrin and metalloproteinase domain-containing protein 10 (Homo sapiens), O14672; recombinant ADAM10, EDANS/DABCYL FRET peptide cleavage, 3 h; inhibition, % at 7 µM; 370,000 tested, 0.62% active;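 active = inhibition above a per-campaign cutoff equal to the mean of compounds falling between control-based bounds plus 3 SD, cut at about 20% in these data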
Rce1 inh: yeast Rce1p protease inhibitors, primary screen, biochemical, fluorescence, cell-free homogeneous | calls only | yeast membranes, quenched prenylated peptide cleavage fluorescence | AID 2563, 2010 | 290,000 tested, 0.27% active;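 active = fall in fluorescence gain of 50% or more versus controls, with final raw signal at or below 3038400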
PLC-gamma1 inh: PLC-gamma1 enzyme inhibitors, primary screen, biochemical, fluorescence, purified enzyme; 1-phosphatidylinositol 4,5-bisphosphate phosphodiesterase gamma-1 (Homo sapiens), P19174; fluorogenic substrate; inhibition, % at 12.2 µM; 370,000 tested, 0.84% active; in the data active = inhibition above about 9.5%
PLCb3 inh: human PLC-beta3 inhibitors, primary screen, biochemical, fluorescence; 1-phosphatidylinositol 4,5-bisphosphate phosphodiesterase beta-3 (Homo sapiens), Q01970; Purified PLC-beta3, fluorogenic substrate; inhibition, % at 12.2 µM; 370,000 tested, 0.18% active; in the data active = inhibition above about 11%
Target sequence (Q01970 whole entry, looked up): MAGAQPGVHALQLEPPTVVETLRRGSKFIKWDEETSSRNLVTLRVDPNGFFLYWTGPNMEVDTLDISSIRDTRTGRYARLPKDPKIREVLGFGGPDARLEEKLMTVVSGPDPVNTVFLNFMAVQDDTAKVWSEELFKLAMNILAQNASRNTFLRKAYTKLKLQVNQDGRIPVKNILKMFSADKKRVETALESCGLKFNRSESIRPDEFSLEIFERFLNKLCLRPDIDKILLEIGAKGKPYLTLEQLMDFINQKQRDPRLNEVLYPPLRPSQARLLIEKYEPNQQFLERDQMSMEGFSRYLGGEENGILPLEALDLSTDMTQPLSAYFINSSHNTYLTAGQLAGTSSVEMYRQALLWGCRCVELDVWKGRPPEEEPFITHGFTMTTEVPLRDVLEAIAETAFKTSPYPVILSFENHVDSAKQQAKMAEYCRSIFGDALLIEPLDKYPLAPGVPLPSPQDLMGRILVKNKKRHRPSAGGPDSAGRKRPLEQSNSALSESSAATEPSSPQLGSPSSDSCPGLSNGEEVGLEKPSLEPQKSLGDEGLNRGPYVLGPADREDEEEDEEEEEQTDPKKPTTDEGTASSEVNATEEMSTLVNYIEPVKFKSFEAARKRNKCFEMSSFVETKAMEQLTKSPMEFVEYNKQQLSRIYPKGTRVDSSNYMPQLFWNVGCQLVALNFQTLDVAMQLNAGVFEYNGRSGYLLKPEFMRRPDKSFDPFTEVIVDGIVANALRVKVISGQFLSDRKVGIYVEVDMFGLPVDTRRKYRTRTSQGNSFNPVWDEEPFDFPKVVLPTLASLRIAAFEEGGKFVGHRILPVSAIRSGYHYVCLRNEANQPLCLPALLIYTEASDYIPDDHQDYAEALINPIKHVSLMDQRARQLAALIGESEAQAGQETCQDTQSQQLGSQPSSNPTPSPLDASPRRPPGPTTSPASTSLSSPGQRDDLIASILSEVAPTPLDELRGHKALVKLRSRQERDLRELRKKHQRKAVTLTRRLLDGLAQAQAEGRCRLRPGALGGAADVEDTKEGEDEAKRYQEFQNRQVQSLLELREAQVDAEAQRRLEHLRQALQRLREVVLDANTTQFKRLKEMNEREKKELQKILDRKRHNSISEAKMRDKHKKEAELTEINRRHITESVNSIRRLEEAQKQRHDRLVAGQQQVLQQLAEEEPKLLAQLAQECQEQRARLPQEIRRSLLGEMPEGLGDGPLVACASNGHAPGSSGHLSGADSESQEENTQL
Of the large screens only hits and unclear results are named; the others gave an inactive call; ! = not confirmed by another sample. Compounds with a hit are over-represented: about 2.1% of the library has one in this group of screens.

COc1ccc(Cl)cc1NC(=O)C/C(C)=N/NC(=O)CCc1ccccc1	none
C/C(CC(=O)NCc1ccco1)=N\NC(=O)c1ccc([N+](=O)[O-])cc1Cl	Rce1 inh active
O=C(NC1=NCCS1)c1cccc(S(=O)(=O)N2CCc3ccccc32)c1	none
O=C(/C=C/c1cn(-c2ccccc2)nc1-c1cccs1)NCCN1CCOCC1	Rce1 inh active
Cc1onc(-c2ccccc2)c1C(=O)Nc1ccccc1N1CCOCC1	PLC-gamma1 inh 13
O=C(O)Cc1c[nH]c2cccc(O)c12	PLC-gamma1 inh 25
Cc1cc(C)n2c(Nc3ccc4c(c3)OCCO4)c(CC(C)C)nc2n1	none (no result: Rce1 inh)
COc1cccc(/C=C/C(=O)OCC(=O)Nc2ccc(Cl)c(S(=O)(=O)N(C)C)c2)c1OC	Rce1 inh active
Cc1c(C)c2ccc(OC(C)C(=O)NCCCN3CCOCC3)c(C)c2oc1=O (configuration not stated)	Rce1 inh active
Cc1ccc(-c2nc(CN3CCCCC3)cc(CN3CCCCC3)c2O)cc1	Rce1 inh active
CN1CCN(C(=S)NC(=O)c2ccccc2Cl)CC1	Rce1 inh active
Cc1c(-c2ccc(Br)cc2)[n+](=O)c2c(n1[O-])CCCC2	none
Cc1ccc(S(=O)(=O)NCCC(=O)Nc2ccc(Cl)c(Cl)c2)cc1C	none
CC1CCc2c(sc(NC(=O)COC(=O)c3ccccc3NCc3ccco3)c2C#N)C1 (configuration not stated)	Rce1 inh active
OCC[C@@H]1C[C@H](O)[C@@H](O)[C@@]2(OCCCc3cc(C(F)(F)F)ccc32)O1	none (no result: Rce1 inh)
CN(C)S(=O)(=O)N1CCC(Oc2cccc(C(=O)NC3CCCCC3)c2)CC1	none
COc1ccc(-c2cc(C(F)(F)F)c(C#N)c(SCC(=O)O)n2)cc1OC	none (no result: ADAM17 inh, ADAM10 inh, PLC-gamma1 inh, PLCb3 inh)
CC1(C)C(C=C(Cl)Cl)C1C(=O)Nc1ccc([N+](=O)[O-])cc1 (configuration not stated)	ADAM17 inh 11, ADAM10 inh 25 (no result: Rce1 inh)
OC(c1ccccc1)(c1ccccc1)C1CCN(CCCOc2ccc(F)cc2)CC1	PLC-gamma1 inh 11! (no result: Rce1 inh)
Cc1cccc(NC(=O)c2nc[nH]c2C(=O)N[C@@H](Cc2ccccc2)C(=O)OC(C)(C)C)c1	none
Cc1ccc(C)c(NS(=O)(=O)c2cc(C(=O)NCCSC3CCCCC3)ccc2C)c1	ADAM17 inh 16, ADAM10 inh 34, PLC-gamma1 inh 14
Cc1cc(C(=O)Nc2cccc3c2O[C@@H](CN(C)S(C)(=O)=O)[C@H](C)CN([C@@H](C)CO)C3=O)n(C)n1	none (no result: Rce1 inh)
O=C(COCC(=O)NCc1ccccc1)NCc1ccccc1	none
Cc1ccc(S(=O)(=O)Oc2ccc(C3C4=C(CCCC4=O)N(CCC(=O)O)C4=C3C(=O)CCC4)cc2Cl)cc1	Rce1 inh active
CCN(CC)CCN(C(=O)c1ccc2ccccc2c1)c1nc2cc3c(cc2s1)OCO3	Rce1 inh active
CN1C(=O)/C(=C/c2cccc(Cl)c2)Sc2ccc(C(=O)N3CCOCC3)cc21	Rce1 inh active
COC(=O)c1ccc(CN(c2ccccn2)S(=O)(=O)c2ccccc2)cc1	none (no result: Rce1 inh)
Cc1ccc(C(=O)N2N=C(c3ccccc3O)CC2c2ccccc2)cc1 (configuration not stated)	Rce1 inh active
CN(C)c1ccc(N=Nc2ccccc2C(=O)OCC(=O)NCC2CCCCC2)cc1	PLC-gamma1 inh 11
CC[C@]1(c2ccccc2)C(=O)N(C(=O)OC)N1C(=O)OC	ADAM17 inh 10
COc1ccc(-c2cc(-c3cc(C)ccc3O)[nH]n2)cc1	none
CC(NC(=O)COC(=O)C12CC3CC(CC(O)(C3)C1)C2)c1ccccc1 (configuration not stated)	PLC-gamma1 inh 13, PLCb3 inh 13 (no result: Rce1 inh)
COC(=O)C1(C(=O)OC)NOC2C(=O)N(c3ccc(Cl)cc3Cl)C(=O)C21 (configuration not stated)	ADAM17 inh 11 (no result: Rce1 inh)
CN1C(=O)c2ccccc2N(C)C1c1ccccc1Cl (configuration not stated)	Rce1 inh active
Nc1c(Br)c(=O)[nH]c(=O)n1-c1ccccc1	none
CC(C)=CC(=O)Nc1ccc(Cl)cc1	none
CN1C(=O)[C@H]2[C@@H](c3ccccc3)N[C@]3(CCCN(Cc4ccc(F)cc4)C3=O)[C@H]2C1=O	none (no result: Rce1 inh)
CCN(CC)C(=O)CC[C@H]1CC[C@]2(CCCN(C(=O)c3ccco3)C2)O1	none (no result: Rce1 inh)
Cc1c2c(n3c(nc4ccccc43)c1C#N)N(CCCN(C)C)CC2	Rce1 inh active
Cc1ccc(OCCNC(=O)c2ccccc2SCC(=O)N2CCCC2)cc1	none
Cc1cc(-c2ccccc2)n2nc(C)c(C#N)c2n1	Rce1 inh active
O=C(Nc1ccc([N+](=O)[O-])cc1)C1CC1(c1ccccc1)c1ccccc1 (configuration not stated)	none
CC(C)C(C(=O)NCc1ccccc1)N1CCN(CCN2CCOCC2)CC1 (configuration not stated)	none (no result: Rce1 inh)
Cc1ccc(S(=O)ONc2cccc(NOS(=O)c3ccc(C)cc3)c2)cc1 (configuration not stated)	none (no result: Rce1 inh)
O=C1C=CC2=C3c4cc(O)c(O)cc4CC3(O)COC2=C1O (configuration not stated)	PLC-gamma1 inh 16 (no result: Rce1 inh)
Cc1nc(N2CCOCC2)c2c(C)c(C(=O)Nc3ccccc3C(F)(F)F)sc2n1	Rce1 inh active
CC(=O)c1cccc(NC(=O)c2ccc(-c3ccccc3[N+](=O)[O-])o2)c1	none
CC(=O)N1CCN(C(=O)c2ccc(Oc3ccccc3)cc2)CC1	none
COc1cc(/C=C/C(=O)OCC(=O)c2ccc3c(c2)NC(=O)CO3)ccc1OC(F)F	none (no result: Rce1 inh)
Cc1ccc(N(CCC#N)C(=O)COC(=O)C2CCN(S(=O)(=O)c3ccc4c(c3)OCCO4)CC2)cc1	none
CC(=O)Oc1ccc2c(=O)c(Oc3ccccc3)coc2c1OC(C)=O	none
C/C(=N\N=C1\NC(=O)CC(C(=O)O)S1)c1cccs1 (configuration not stated)	none
